Activity change data for 60 molecules are collected here from PubChem BioAssay AID1224865 (Sanford-Burnham Center for Chemical Genomics, 2016).

SMILES strings stand for the structures. Several values for one entry are separate records, joined by “and”; a condition that tells them apart may be missing. Equal values may be shown once. The whole screen tested about 360,000 compounds, of which about 1,100 (0.31%) were called active. The sample holds actives, similar compounds and a random draw of the others, so the mix is not that of the screen. No stated cut-off is given here; in the data, active means activity change above about 30% (passing the limit was not always enough); inactive means the rest. A structure can be active in one record and inactive in another.

The target in the test is Hepatocyte nuclear factor 4-alpha (Homo sapiens) (UniProt P41235). Kind of test: HNF4-alpha DNA association modulation – biochemical, fluorescence polarization, FITC-DNA, primary screen (AID 1224865). The settings on record: HNF4a-FITC DNA binding, 1 h, at 10 µM, stronger effect = higher value. For orientation: In fluorescence polarisation assays a small probe gives low polarisation when free and higher when bound to something large.
Chain of Hepatocyte nuclear factor 4-alpha (Homo sapiens) (P41235 whole entry, looked up): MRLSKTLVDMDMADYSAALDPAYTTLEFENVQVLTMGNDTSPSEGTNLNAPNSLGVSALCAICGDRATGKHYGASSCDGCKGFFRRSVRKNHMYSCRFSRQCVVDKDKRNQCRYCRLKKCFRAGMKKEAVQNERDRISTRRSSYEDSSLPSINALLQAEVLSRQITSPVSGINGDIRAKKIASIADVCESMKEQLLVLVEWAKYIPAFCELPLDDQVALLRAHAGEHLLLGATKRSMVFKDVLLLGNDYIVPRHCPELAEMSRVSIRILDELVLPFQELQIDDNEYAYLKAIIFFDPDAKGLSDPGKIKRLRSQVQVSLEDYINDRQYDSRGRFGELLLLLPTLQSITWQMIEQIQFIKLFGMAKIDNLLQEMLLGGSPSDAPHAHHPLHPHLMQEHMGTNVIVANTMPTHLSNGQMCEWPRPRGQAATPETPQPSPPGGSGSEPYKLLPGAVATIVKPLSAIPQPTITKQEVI
Consider `Cc1ccc(S(=O)(=O)c2ccc(Cl)cc2)cc1S(=O)(=O)NC(C(=O)O)C(C)C` (stereo not given), for which the activity change was -3.32% (inactive).

In the case of `NC(=O)C1(Nc2ccc([N+](=O)[O-])cc2)CCCC1`, the activity change is -1.78% (inactive).

For `COc1cc(/C=C2/SC(=S)N(Cc3ccccc3)C2=O)cc(OC)c1O`, the activity change was 48.1% (active).

Consider `O=C(CSc1nnc(Cn2cnc3ccccc32)o1)c1ccccc1`, for which the activity change is 1.06% (inactive).

Turning to `Cc1ccc(CSCC(=O)N(C)CC(=O)Nc2cccc(F)c2)cc1`, the activity change was -2.3% (inactive).

Regarding `CC1C(=O)N2CCCc3cc(S(=O)(=O)NCc4ccc(F)cc4)cc1c32` (stereo not given), the activity change is -0.59% (inactive).

In the case of `O=C(NC1CCCC1)C1c2ccccc2OCC(=O)N1CC(F)(F)F` (stereo not given), the activity change is 2% (inactive).

With `O=C(Nc1cc(Cl)ccc1N1CCOCC1)c1ccc(N2CCCC2=O)cc1`, the activity change is -2.01% (inactive).

For the molecule `CCCCSCCCNC(=O)C1CCC(CNS(=O)(=O)c2ccc(NC(C)=O)cc2)CC1` (stereo not given), the activity change is 2.47% (inactive).

In the case of `COc1cccc(-c2ccc3c(c2)S(=O)(=O)c2cccc(C(=O)O)c2C3=O)c1OC`, the activity change is 1.88% (inactive).

For `COc1ccc(C(=O)N2CCCCC2c2cc(C(=O)Nc3ccc(F)c(Cl)c3)no2)cc1` (stereo not given), the activity change is -0.55% (inactive).

With `Cc1cccc(NS(=O)(=O)c2ccc([N+](=O)[O-])cc2)n1`, the activity change is 0.15% (inactive).

On to `Cc1ccc(CNC(=O)c2ccc(CS(=O)Cc3cccc(Cl)c3)o2)cc1` (stereo not given), for which the activity change was 1.72% (inactive).

For the molecule `COc1ccc(CCNC(=O)C(=O)NCC2OCCN2S(=O)(=O)c2cccs2)cc1OC` (stereo not given), the activity change is 5.44% (inactive).

With `Nc1c(N(CCCO)C(=O)C2CCCC2)c(=O)[nH]c(=O)n1Cc1ccccc1`, the activity change was -0.45% (inactive).

Consider `COc1cccc(NS(=O)(=O)c2ccc3[nH]cc(C(=O)NCCCOC(C)C)c(=O)c3c2)c1`, for which the activity change is 0.82% (inactive).

Take `O=C(/C=C/c1ccc([N+](=O)[O-])o1)NNC(=O)c1ccc(F)cc1`: the activity change is 0.84% (inactive).

Turning to `Cc1nc(SCC(=O)Nc2cc(C)on2)c2c(C)c(C)sc2n1`, the activity change was 49.9% (active).

Consider `COc1cc(/C=C(\C#N)c2nc3ccccc3[nH]2)ccc1O`, for which the activity change was 50.5% (active).

Regarding `Cc1ccc(Cl)cc1N1CCN(C(=O)c2cccc3c(=O)c(C)c(-c4ccccc4)oc23)CC1`, the activity change is -0.99% (inactive).

As to `CCc1ccc(NC(=O)CC2C(=O)NCCN2C(=S)Nc2ccccc2)cc1` (stereo not given), the activity change is 1.59% (inactive).

Consider `CC(C)C[C@H](NC(=O)[C@@H]1O[C@H]1C(=O)O)C(=O)NCCCCN=C(N)N`, for which the activity change is 2.71% (inactive).

Turning to `COc1ccc(/C(C)=N/N2CCOCC2)c(O)c1`, the activity change is 1.11% (inactive).

Take `COc1ccc(CCNS(=O)(=O)c2cn(C)nc2C)cc1`: the activity change is 1.38% (inactive).

With `O=C(OC(C(=O)NC1CCCC1)c1ccc(F)cc1)c1ccno1` (stereo not given), the activity change was -0.09% (inactive).

`COc1ccccc1CCNC(=O)CN1C(=O)NC2(CCCC2)C1=O`: the activity change is 1.6% (inactive).

In the case of `COc1cc(N=Cc2c(O)c3ccccc3oc2=O)c(OC)cc1Cl`, the activity change was 98.2% (active).

As to `CN(C)c1ccc(/C=C2\NC(=S)N(Cc3ccccc3)C2=O)cc1`, the activity change was 128% (inactive).

As to `O=C(O)c1ccc(N/N=C/c2ccc3ncccc3c2)cc1`, the activity change was -1.15% (inactive).

Regarding `COc1cc(C)c(CN2CCN(C(=O)CCC(=O)c3ccc(C)s3)CC2)cc1OC`, the activity change is -0.43% (inactive).

Take `O=C(CO/N=C/c1ccc(OC(F)F)cc1)NCc1ccc(F)cc1`: the activity change was -1.87% (inactive).

Turning to `Cc1nc(-c2ccccc2)cn2c1nc1ccccc12`, the activity change was 43.5% (active).

Regarding `O=S(=O)(Cc1ccc(Cl)cc1Cl)c1ccc(Cl)cc1`, the activity change was 1.8% (inactive).

For `Cc1cccn2c(=O)c(/C=C3\SC(=S)N(CC(C)C)C3=O)c(NCCCOC(C)C)nc12`, the activity change was 82.9% (active).

Consider `COc1ccc(-c2nc3cc(C)ccn3c2NC2CCCCC2)cc1SC1CCCCC1`, for which the activity change is 47.8% (active) and 27.6% (inactive).

`CCOCCCNC(=O)Cc1cc(=O)[nH]c(=O)[nH]1`: the activity change is -0.4% (inactive).

Turning to `CCOC(=O)C1CCN(C(=O)C2CCN(S(=O)(=O)N3CCCC3)CC2)CC1`, the activity change is -3.6% (inactive).

Regarding `CN(C)c1ccc(-n2cccc2/C=C2/SC(=Nc3ccc(F)cc3)NC2=O)cc1`, the activity change was 35.7% (active).

`CCN(CC)C(=O)CSC(Nc1cccc(F)c1)=C(C#N)C#N`: the activity change was 44.9% (active).

As for `CCOC(=O)/C(C#N)=C\c1c(C)cc(C)c(COC(C)=O)c1C`, the activity change was 2.55% (inactive).

Regarding `O=C(COC(=O)c1cc(S(=O)(=O)N2CCOCC2)ccc1F)NC1CC1`, the activity change is -0.17% (inactive).

Regarding `CC1=C(C(=O)Nc2cccc(C(=O)NCC(C)c3ccccc3)c2)SCCO1` (stereo not given), the activity change was -3.05% (inactive).

For the molecule `Cc1c(C(=O)Nc2cccc(Cl)c2)cn2c(nc3ccccc32)c1C#N`, the activity change is 0.36% (inactive).

For `O=C(CC1Nc2ccccc2NC1=O)Nc1ccccc1` (stereo not given), the activity change is 7.95% (inactive).

As for `Cc1ccc(CNC(=O)c2cccc3c2C(=O)c2ccc(N4CCC(C)CC4)cc2S3(=O)=O)cc1`, the activity change was 45.8% (active).

As for `Cc1ccc(S(=O)(=O)N2CC(O)C[C@H]2C(=O)OCC(=O)Nc2ccc(N3CCOCC3)cc2)cc1C` (stereo not given in full), the activity change was -2.65% (inactive).

In the case of `CC(=O)N1C(=O)/C(=C2\SC(=S)N(NC(=O)c3ccc(O)cc3)C2=O)c2ccccc21`, the activity change is -1.57% (inactive).

On to `Cn1cccc1/C=C1\SC(=S)N(NC(=O)c2ccc(Cl)cc2)C1=O`, for which the activity change was 74.6% (active).

In the case of `Cc1ccc(CSCC2Nc3ccc(C(=O)N4CCN(c5ccc(F)cc5)CC4)cc3NC2=O)cc1` (stereo not given), the activity change was 37.8% (active).

For the molecule `COc1ccc(CN2CCCCC2C)cc1OC` (stereo not given), the activity change was -0.13% (inactive).

For the molecule `COc1ccc(/C=C(\NC(=O)c2ccccc2)C(=O)NCCN2CCOCC2)cc1OC`, the activity change is -1.85% (inactive).

On to `CC(C)c1ccc(Nc2nnc(SCC(=O)c3nnc(-c4ccccc4)o3)s2)cc1`, for which the activity change is 7.36% (inactive).

Take `COc1ccc(Nc2cc(Sc3ccc(OC)cc3)ncn2)cc1`: the activity change is 7.05% (inactive).

As to `CN1OC[C@@H]2CN(C(=O)c3cccnc3)[C@H](c3ccc(N4CCCCC4)cc3)C[C@@H]21`, the activity change is 10.4% (inactive).

For the molecule `C#CCOCCOCCOCCNc1nc(N2CCN(C(=O)C(Cc3ccc(O)cc3)n3cc(C(N)CC(C)C)nn3)CC2)nc(N2CCN(C(=O)C(Cc3ccc(O)cc3)n3cc(C(N)C(C)CC)nn3)CC2)n1` (stereo not given), the activity change was 2.78% (inactive).

Consider `CCOC(=O)N1CCN(C(=O)C2CCN(S(C)(=O)=O)CC2)CC1`, for which the activity change was 30.5% (active).

`COc1ccc(C(C)=O)cc1COC(=O)Cn1cnc2ccccc2c1=O`: the activity change was 3.19% (inactive).

Regarding `Cc1ccc(C)c(C(=O)COC(=O)Cn2[nH]c(=O)c3ccccc3c2=O)c1`, the activity change is -0.2% (inactive).

On to `CCOc1ccc(C(=O)Nc2cccc(-c3ccc4nncn4n3)c2)cc1`, for which the activity change was -0.86% (inactive).

For `CCN(/N=C/c1ccc(N(C)C)cc1)c1nc2ccccc2[nH]1`, the activity change was -0.96% (inactive).
